Bioassay records deposited in PubChem BioAssay by National Center for Advancing Translational Sciences (NCATS).
Sampled rows, rich in hits. Any-hit rate of the full collection: about 10%.
BAZ2B inh: qHTS Assay for Inhibitors of BAZ2B; Bromodomain adjacent to zinc finger domain protein 2B (Homo sapiens), Q9UIF8; AlphaScreen BAZ2B-H3K14Ac peptide displacement; Potency, µM (top dose mostly 114 µM), without a hit: at the highest dose activity change, negative = inhibition, most hits filed as inhibitors; actives 4.4% (n = 360,000); note: potency is the fitted concentration of half-maximal effect; % is set by controls: 0 for no effect and ±100 for the full control effect; nearly all actives have a fitted effect of over 60% in size
Target sequence (Q9UIF8 whole entry, looked up, the tested form may be a part): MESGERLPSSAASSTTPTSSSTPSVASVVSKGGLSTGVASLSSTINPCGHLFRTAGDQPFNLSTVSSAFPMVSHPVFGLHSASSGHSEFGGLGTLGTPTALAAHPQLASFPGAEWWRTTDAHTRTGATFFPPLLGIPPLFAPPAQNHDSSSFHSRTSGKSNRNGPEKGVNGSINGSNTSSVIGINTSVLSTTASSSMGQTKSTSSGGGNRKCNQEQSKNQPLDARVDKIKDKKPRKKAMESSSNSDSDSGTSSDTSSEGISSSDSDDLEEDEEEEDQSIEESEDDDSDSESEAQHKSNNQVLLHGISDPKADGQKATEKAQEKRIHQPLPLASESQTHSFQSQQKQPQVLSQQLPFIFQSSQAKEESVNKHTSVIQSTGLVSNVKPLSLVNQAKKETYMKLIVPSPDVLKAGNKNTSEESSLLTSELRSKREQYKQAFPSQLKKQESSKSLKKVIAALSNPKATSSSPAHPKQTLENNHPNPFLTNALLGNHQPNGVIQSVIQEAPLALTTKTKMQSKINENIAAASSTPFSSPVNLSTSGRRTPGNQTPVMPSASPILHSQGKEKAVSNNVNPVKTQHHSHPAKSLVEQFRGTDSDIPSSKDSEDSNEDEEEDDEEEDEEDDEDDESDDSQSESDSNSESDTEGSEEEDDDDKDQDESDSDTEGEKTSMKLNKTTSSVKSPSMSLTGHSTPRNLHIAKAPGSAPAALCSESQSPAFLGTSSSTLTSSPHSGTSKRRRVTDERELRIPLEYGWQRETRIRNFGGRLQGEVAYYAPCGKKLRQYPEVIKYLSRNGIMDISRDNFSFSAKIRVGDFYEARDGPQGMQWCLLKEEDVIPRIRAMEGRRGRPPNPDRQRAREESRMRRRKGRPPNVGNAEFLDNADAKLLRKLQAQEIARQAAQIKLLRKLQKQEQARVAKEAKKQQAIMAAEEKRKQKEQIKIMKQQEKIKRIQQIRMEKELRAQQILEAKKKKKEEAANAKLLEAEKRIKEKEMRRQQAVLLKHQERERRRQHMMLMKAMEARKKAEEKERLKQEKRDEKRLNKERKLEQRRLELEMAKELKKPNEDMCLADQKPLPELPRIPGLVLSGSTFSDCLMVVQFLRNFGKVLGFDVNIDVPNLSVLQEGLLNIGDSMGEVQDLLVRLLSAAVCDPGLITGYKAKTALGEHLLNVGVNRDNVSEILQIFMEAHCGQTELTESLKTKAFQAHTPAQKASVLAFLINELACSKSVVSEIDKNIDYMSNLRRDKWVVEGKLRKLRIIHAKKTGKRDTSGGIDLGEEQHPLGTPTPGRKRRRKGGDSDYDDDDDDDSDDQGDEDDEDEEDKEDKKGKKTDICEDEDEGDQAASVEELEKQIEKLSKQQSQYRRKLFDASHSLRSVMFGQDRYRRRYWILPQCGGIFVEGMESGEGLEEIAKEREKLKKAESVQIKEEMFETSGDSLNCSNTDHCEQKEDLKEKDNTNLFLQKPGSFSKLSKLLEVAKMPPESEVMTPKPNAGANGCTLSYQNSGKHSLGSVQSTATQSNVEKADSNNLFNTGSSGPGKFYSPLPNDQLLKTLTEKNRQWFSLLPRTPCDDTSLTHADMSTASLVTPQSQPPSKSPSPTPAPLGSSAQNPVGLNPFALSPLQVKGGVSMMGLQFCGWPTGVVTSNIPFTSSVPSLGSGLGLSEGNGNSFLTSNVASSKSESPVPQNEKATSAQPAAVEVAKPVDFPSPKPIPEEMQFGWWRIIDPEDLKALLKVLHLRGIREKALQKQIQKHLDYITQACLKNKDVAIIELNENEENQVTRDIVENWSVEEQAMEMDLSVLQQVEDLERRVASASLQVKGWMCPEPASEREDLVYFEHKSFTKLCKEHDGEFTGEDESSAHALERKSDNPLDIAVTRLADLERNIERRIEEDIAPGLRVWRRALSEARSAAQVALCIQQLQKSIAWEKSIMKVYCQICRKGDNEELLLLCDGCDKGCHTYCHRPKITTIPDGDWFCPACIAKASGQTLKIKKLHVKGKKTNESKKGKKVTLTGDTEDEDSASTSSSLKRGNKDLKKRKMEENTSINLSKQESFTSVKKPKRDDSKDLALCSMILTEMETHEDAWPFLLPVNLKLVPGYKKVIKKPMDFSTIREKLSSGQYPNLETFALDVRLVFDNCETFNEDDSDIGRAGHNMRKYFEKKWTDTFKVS
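Compounds, titrated to a top concentration of 110 uM, were incubated 30 min at room temperature with preformed BAZ2B/acetyl-K14 H3 peptide complex (50 nM each). Proximity signal was measured by AlphaScreen after 20 min with beads.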
Six1-Eya2 inh: qHTS Assay for Inhibitors of the Six1/Eya2 Interaction; Homeobox protein SIX1 (Homo sapiens) + Protein phosphatase EYA2 (Homo sapiens), …; AlphaScreen GST-Six1/His-Eya2 binding, biochemical; stronger effect = lower value; activity change, % (concentration not given with the values); actives 0.56% (n = 360,000); AID 651725, 2012; in the data active = activity change below about -65%; inconclusive = mostly about -30% to -63%; note: % is set by controls: 0 for no effect and ±100 for the full control effect
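AlphaScreen with GST-Six1 and His-Eya2 (5X mix: 250 nM and 500 nM), glutathione donor and nickel acceptor beads; buffer 50 mM Tris pH 8.0, 300 mM NaCl, 1 mM TCEP; 1 h at 37 C in the dark.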
CtBP-E1A inh: qHTS Assay for Inhibitors of the CtBP/E1A Interaction. AlphaScreen GST-E1A/His-CtBP binding, 1536-well; stronger effect = lower value. actives 0.49% (n = 340,000). activity change, % (concentration not given with the values). CtBP / adenovirus E1A interaction (AlphaScreen); in the data active = activity change below about -65%; inconclusive = mostly about -30% to -63%; note: % is set by controls: 0 for no effect and ±100 for the full control effect
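GST-E1A and His-tagged CtBP (125 nM each as 5X stock) were preincubated with pin-transferred compound for 2 h at 37 °C in the dark, then glutathione donor and nickel acceptor beads were added for 1 h before AlphaScreen reading.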
JMJD2A Tudor inh: qHTS Assay for Inhibitors of JMJD2A-Tudor Domain | Lysine-specific demethylase 4A (Homo sapiens), O75164 | Potency, µM (top dose mostly 114 µM), for the others: top-dose activity change, negative = inhibition, hits mostly inhibitors | AID 504339, 2011 | AlphaScreen JMJD2A-Tudor / H3K4me3 peptide binding | actives 4.4% (n = 390,000); note: potency is the fitted concentration of half-maximal effect; % is set by controls: 0 for no effect and ±100 for the full control effect; nearly all actives have a fitted effect of over 50% in size
G9a inh: qHTS Assay for Inhibitors of Histone Lysine Methyltransferase G9a; Histone-lysine N-methyltransferase EHMT2 (Homo sapiens), Q96KQ7; G9a H3K9 monomethylation, AlphaScreen, 2 h; Potency, µM (titrated, usually from 102 µM), inactives show at the top dose activity, negative = inhibition, hits mostly inhibitors; actives 8.8% (n = 350,000); AID 504332, 2011; note: potency is the fitted concentration of half-maximal effect; % is set by controls: 0 for no effect and ±100 for the full control effect; nearly all actives have a fitted effect of over 75% in size
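AlphaScreen detection with an anti-monomethyl H3K9 antibody quantified product after a 2 h room-temperature reaction containing 500 nM biotinylated H3K9 peptide, 20 µM SAM and 20 nM enzyme, which had been preincubated 15 min with compound.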
HP1b binding inh: HTS for Inhibitors of HP1-beta Chromodomain Interactions with Methylated Histone Tails. actives 0.56% (n = 390,000). Potency, µM (highest dose often 114 µM), without a hit: at the top dose activity change, negative = inhibition, usual class: inhibitors. AlphaScreen HP1-beta / biotin-H3K9me3 peptide binding. AID 540317, 2011. Chromobox protein homolog 1 (Homo sapiens), P83916; note: potency is the fitted concentration of half-maximal effect; nearly all actives have a fitted effect of over 70% in size
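AlphaScreen: HP1-beta (50 nM) preformed 30 min with biotin-H3(1-18)K9me3 peptide (50 nM) in PBS pH 7.4, 0.01% Tween-20. Compound added for 30 min at RT, then streptavidin donor/nickel chelate acceptor beads (10 ug/mL) for 30 min.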
* marks the source's active call; other numbers are inactive results; [ ] = dose if it differs, or a comment. Unless noted, calls come from the whole dose curve; as a rule, active = well fitted inhibition curve with a large enough effect; inconclusive = small, poorly fitted or top-dose-only effect; inactive = no such curve, though single readings can be large or run the other way.

How did CC1CC1C(=O)Nc1nc(-c2ccccn2)cs1 (centres undefined) do in these assays?
BAZ2B inh: inconclusive; Six1-Eya2 inh: -82*; CtBP-E1A inh: -70*; JMJD2A Tudor inh: 56µM*; G9a inh: 8.9µM*; HP1b binding inh: inconclusive

How did CCOC(=O)C1CCCN(C(=O)Cc2ccc(OC)c(OC)c2)C1 (centres undefined) do in these assays?
BAZ2B inh: 9%; Six1-Eya2 inh: -13; CtBP-E1A inh: -9; JMJD2A Tudor inh: -24%; G9a inh: 20%[59 µM]; HP1b binding inh: 13%

What do the screens show for `COc1ccc(-c2nn(-c3ccccc3)cc2C(=O)NC(=S)NNC(=O)c2ccncc2)cc1`?
BAZ2B inh: -15%; Six1-Eya2 inh: -29; CtBP-E1A inh: inconclusive; JMJD2A Tudor inh: inconclusive; G9a inh: 32µM*; HP1b binding inh: inconclusive

Results for Nc1ccc(N2CCCCCC2)cc1 ?
BAZ2B inh: 32µM*; G9a inh: 3.5µM*

Results for CCOC(=O)C(C(=O)Nc1ccccn1)C1CCCCC1 (centres undefined) ?
BAZ2B inh: 1%; Six1-Eya2 inh: 3; CtBP-E1A inh: 9; JMJD2A Tudor inh: 89µM*; G9a inh: 50µM*; HP1b binding inh: 21%

How did COc1c(O)cc(O)cc1O do in these assays?
G9a inh: -28%[2.33 µM]

What do the screens show for `COc1ccc(CCNC(=O)C2CCN(c3ncnc4c3nc3n4CCCCC3)CC2)c(OC)c1`?
BAZ2B inh: 6%; JMJD2A Tudor inh: 1%; G9a inh: 6%[59 µM]; HP1b binding inh: 7%

What do the screens show for `CCOc1ccc(CNC(=O)C2Cc3ccccc3N2C(=O)CC)cc1` (centres undefined)?
BAZ2B inh: -1%; JMJD2A Tudor inh: -11%; G9a inh: 1%[12.7 µM]; HP1b binding inh: 32%

How did C#CCOCCOCCOCCNc1nc(N2CCOCC2)nc(N2CCN(C(=O)[C@H](CCCCN)n3cc([C@@H](N)CO)nn3)CC2)n1 do in these assays?
BAZ2B inh: 50µM*; Six1-Eya2 inh: 0; CtBP-E1A inh: 0; JMJD2A Tudor inh: 79µM*; G9a inh: -30%[12.7 µM]; HP1b binding inh: 17%

What do the screens show for `O=S(=O)(c1ccc(F)cc1)N1CCN(c2ccc(F)cc2)CC1`?
BAZ2B inh: 0%; Six1-Eya2 inh: 0; CtBP-E1A inh: -4; JMJD2A Tudor inh: -16%; G9a inh: 7%; HP1b binding inh: 37%

Results for COCCn1ccc2c(OCC(=O)Nc3cccc(C(F)(F)F)c3)cccc2c1=O ?
BAZ2B inh: 1%; JMJD2A Tudor inh: -1%; G9a inh: -18%[59 µM]; HP1b binding inh: 23%

How did CCOC(=O)C1=C(C)NC2=C(C(=O)CCC2)C1c1ccc(N(C)C)cc1 (centres undefined) do in these assays?
BAZ2B inh: -35%; Six1-Eya2 inh: -5; CtBP-E1A inh: -11; JMJD2A Tudor inh: -32%; G9a inh: inconclusive; HP1b binding inh: -6%

What do the screens show for `COc1ccc(CN2CCNC(=O)C2CC(=O)NC2CCCC2)c(C)c1C` (centres undefined)?
BAZ2B inh: inconclusive; Six1-Eya2 inh: 2; CtBP-E1A inh: 4; JMJD2A Tudor inh: 20µM*; G9a inh: 45µM*; HP1b binding inh: 12%

Results for Cc1ccc(-n2ncc3c(NC4CCCCC4)ncnc32)cc1C ?
BAZ2B inh: 0%; JMJD2A Tudor inh: 1%; G9a inh: 2%[59 µM]; HP1b binding inh: 27%

Results for CCn1ncc(-c2csc(N)n2)c1C ?
BAZ2B inh: inconclusive; Six1-Eya2 inh: 9; CtBP-E1A inh: 1; JMJD2A Tudor inh: -17%; G9a inh: -50%; HP1b binding inh: 7%
